AMA1-RON2 inh = qHTS for Inhibitors of AMA1-RON; Towards Development of Antimalarial Drug Lead: Primary Screen; AID 720542, 2013; 360,000 compounds, 0.2% hits; AlphaScreen AMA1-biotinylated RON2 peptide binding; Potency, µM (highest dose often 58.2 µM), for inactives: at the highest dose activity change, negative = inhibition, actives largely listed as inhibitors; Plasmodium falciparum AMA1 (3D7) - RON2 peptide interaction;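 also: potency is read from the fitted curve at half-maximal effect; 0% = vehicle wells and -100% = peptide control; nearly all actives have a fitted effect of over 45% in size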
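AMA1 (3D7) with his tag at 25 nM final met compounds first, then biotinylated RON2 peptide at 25 nM; detection used donor plus acceptor beads, 10 µg/mL apiece, read by AlphaScreen after 30 min at room temperature.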
SARS PLP yeast = qHTS of Yeast-based Assay for SARS-CoV PLP. 330,000 compounds, 0.19% hits. S. cerevisiae expressing SARS-CoV PLpro, growth rescue. Potency, µM (series often up to 32.9 µM), without a hit: at the top dose activity, positive = growth rescue, hits mostly activators; calls by dose curve; also: potency is read from the fitted curve at half-maximal effect; 0% is about no effect; nearly all actives have a fitted effect of over 55% in size
Shiga inhibitor = A qHTS for Small Molecule Inhibitors of Shiga Toxin; Vero cells, Shiga toxin protein synthesis inhibition reporter; inhibition, % at 38.7 µM; 290,000 compounds, 9.2% hits; in the data active = inhibition mostly above about 28%, no sharp cut-off; inactive = mostly below about 43%; also: 0% is about no effect
Pf growth 48h = Primary qHTS for delayed death inhibitors of the malarial parasite plastid, 48 hour incubation; 310,000 compounds, 5.9% hits; AID 504832, 2011; Potency, µM (top dose mostly 28.7 µM), without a hit: top-dose activity change, negative = inhibition, hits mostly inhibitors; P. falciparum luciferase growth in erythrocytes, 48 h; also: potency is read from the fitted curve at half-maximal effect; % is scaled to controls: 0 for no effect and ±100 for the full control effect
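Luciferase-expressing P. falciparum in infected erythrocytes (2% hematocrit, 0.1% parasitemia final) in RPMI 1640/0.5% Albumax were exposed to compound for 48 hours at 37 C, 5% CO2; growth read as luminescence.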
Cycloheximide cs = Cycloheximide Counterscreen for Small Molecule Inhibitors of Shiga Toxin; cell reporter, cycloheximide protein synthesis inhibition counterscreen; max response, %; 300,000 compounds, 12% hits; AID 2314, 2010; in the data active = max response mostly above about 13%, no sharp cut-off; inactive = mostly below about 14%; also: read at 38.3 µM for the half of the compounds with a filed dose; 0% is about no effect
Pf growth 96h = Primary qHTS for delayed death inhibitors of the malarial parasite plastid, 96 hour incubation; AID 504834, 2011; Potency, µM (series often up to 28.7 µM), inactives show top-dose activity change, negative = inhibition, usual class: inhibitors; P. falciparum luciferase reporter growth, 96 h; 320,000 compounds, 6.9% hits; also: potency is read from the fitted curve at half-maximal effect; % is scaled to controls: 0 for no effect and ±100 for the full control effect
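Two parasite generations (96 h, 37 C, 5% CO2) of compound exposure in infected erythrocytes (0.05% parasitemia, 2% hematocrit). Luciferase-reporter P. falciparum; decreased luminescence indicates inhibited growth, aimed at apicoplast-acting delayed death.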
* hit, by the source's call; [ ] = dose if it differs, or a comment. Compounds with a hit are over-represented: about 19% of the library has one in this group of screens. Unless noted, calls follow the shape of the dose curve; as a rule, active = well fitted curve in the direction sought with a large enough effect; inconclusive = small, poorly fitted or top-dose-only effect, or another doubt; inactive = no such curve, though single readings can be large; an effect the other way counts as inactive or inconclusive.

For COC(=O)c1sccc1NC(=O)c1ccccc1 the results were AMA1-RON2 inh 23.7%, SARS PLP yeast -7.9%, Shiga inhibitor -18.6, Pf growth 48h inconclusive, Cycloheximide cs 6.8 and Pf growth 96h 0.0%.
Screening NC(=O)CSc1nnnn1-c1ccc(OC(F)(F)F)cc1 returned AMA1-RON2 inh 5.4%, SARS PLP yeast 9.9%, Shiga inhibitor 14.2, Pf growth 48h 6.4%, Cycloheximide cs -0.9 and Pf growth 96h 0.185µM*.
`O=C(Oc1ccc2[nH]cc(CCN3C(=O)c4ccccc4C3=O)c2c1)c1ccco1` gave AMA1-RON2 inh -11.2%, SARS PLP yeast -2.9%, Shiga inhibitor 41.0, Pf growth 48h 24.0%, Cycloheximide cs 27.1* and Pf growth 96h -28.2%.
`C=CCNC(=S)NNC(=O)COc1ccc(Br)cc1` gave AMA1-RON2 inh 41.9%, SARS PLP yeast inconclusive, Shiga inhibitor 2.0, Pf growth 48h 2.2%, Cycloheximide cs 3.9 and Pf growth 96h 5.86µM*.
Screening Cn1cccc1/C=C1\SC(=S)N(NC(=O)c2cccc(Cl)c2)C1=O returned AMA1-RON2 inh -4.7%, SARS PLP yeast -36.3%, Shiga inhibitor -4.2, Pf growth 48h 2.4%, Cycloheximide cs -3.2 and Pf growth 96h 3.5%.
For CCC(=O)Nc1cccc(-c2cc3ccccc3oc2=O)c1 the results were AMA1-RON2 inh 0.0%, SARS PLP yeast -1.1%, Shiga inhibitor 82.6*, Pf growth 48h 100.3%, Cycloheximide cs 60.6* and Pf growth 96h 25.9%.
Screening N#Cc1ccccc1CCN1C(=O)c2ccccc2C1=O returned AMA1-RON2 inh 0.9%, SARS PLP yeast -2.4%, Pf growth 48h -18.1%, Cycloheximide cs 40.6* and Pf growth 96h 8.0%.
`COc1ccc(-c2cc(C(=O)Nc3cc(C)ccc3O)no2)cc1` gave AMA1-RON2 inh -2.1%, SARS PLP yeast 0.0%, Shiga inhibitor 21.9, Pf growth 48h -17.2%, Cycloheximide cs 14.0* and Pf growth 96h 3.29µM*.
For O=C(Nc1ccc2ccccc2c1)N1CCCN(CCOc2ccccc2)CC1 the results were AMA1-RON2 inh -2.9%, SARS PLP yeast -2.0%, Shiga inhibitor 7.0, Pf growth 48h inconclusive, Cycloheximide cs -2.4 and Pf growth 96h 0.9%.
For CC(=S)/C=C1\Sc2ccccc2N1C the results were AMA1-RON2 inh -17.0%, SARS PLP yeast 12.5%, Shiga inhibitor -18.2, Pf growth 48h inconclusive, Cycloheximide cs -1.5 and Pf growth 96h inconclusive.
Screening CC(=O)Nc1nc(C)c(-c2csc(Nc3cccc([N+](=O)[O-])c3)n2)s1 returned AMA1-RON2 inh 5.7%, SARS PLP yeast 5.4%, Shiga inhibitor 1.7, Cycloheximide cs 0.1 and Pf growth 96h 0.828µM*.
For Cc1nn(-c2ccccn2)c2c1C(=O)CC(C)(C)C2Br (stereo not given) the results were AMA1-RON2 inh 2.9%, SARS PLP yeast -2.1%, Shiga inhibitor 3.5, Pf growth 48h 14.7µM*, Cycloheximide cs 1.7 and Pf growth 96h inconclusive.
For CCN(Cc1ccccc1)C(c1ccc(Cl)cc1)c1nnnn1C(C)(C)C (stereo not given) the results were AMA1-RON2 inh -2.7%, SARS PLP yeast -7.4%, Shiga inhibitor -19.1, Pf growth 48h inconclusive, Cycloheximide cs 2.7 and Pf growth 96h 134.0%.
`CC(C)(C)Nc1c(C2CCNCC2)nc2c(OCc3ccccc3)cccn12` gave AMA1-RON2 inh 2.7%.
For FC(F)(F)c1cccc(NC(=S)NCc2ccc(Cl)cc2)c1 the results were AMA1-RON2 inh 8.1%, SARS PLP yeast -0.9%, Shiga inhibitor 10.9, Pf growth 48h inconclusive, Cycloheximide cs -1.6 and Pf growth 96h -18.2%[5.75 µM].
Screening COc1ccc(C(=O)NCC(=O)N/N=C/c2cccc(OC(=O)c3ccco3)c2)cc1OC returned AMA1-RON2 inh 2.1%, SARS PLP yeast -1.3%, Shiga inhibitor 43.4, Pf growth 48h -3.8%, Cycloheximide cs 32.7* and Pf growth 96h -14.5%.
CCCCCC(=O)NNC(=S)NC(=O)c1ccccc1[N+](=O)[O-] was read as AMA1-RON2 inh 102.7%, SARS PLP yeast -0.4%, Shiga inhibitor -6.5, Pf growth 48h inconclusive, Cycloheximide cs -4.5 and Pf growth 96h inconclusive.
C=C1C[C@]2(O)[C@@]3(C)CCC(=O)C(C)(C)C3=C(O)C(=O)[C@@]2(C)[C@@H]2C(=O)O[C@@](C)(C(=O)OC)C(=O)[C@@]12C was read as AMA1-RON2 inh -1.7%, SARS PLP yeast 4.8%, Shiga inhibitor 63.9*, Pf growth 48h 16.7%, Cycloheximide cs 25.6* and Pf growth 96h -16.0%.
Screening O=C(CN1CCN(c2ccc(F)cc2)CC1)c1ccc(O)cc1O returned AMA1-RON2 inh 4.9%, Shiga inhibitor -0.9, Pf growth 48h 6.9%, Cycloheximide cs 0.8 and Pf growth 96h 10.6%.
Screening O=C(COC(=O)c1ccccc1NCCO)NCC1CCCCC1 returned AMA1-RON2 inh 18.3%, SARS PLP yeast -4.6%, Pf growth 48h 10.3% and Pf growth 96h 35.5%.
For CCOC(=O)c1ccccc1NC(=O)COC(=O)c1cc([N+](=O)[O-])ccc1N1CCOCC1 the results were AMA1-RON2 inh inconclusive, SARS PLP yeast -1.3%, Pf growth 48h inconclusive and Pf growth 96h inconclusive.
Screening O=C(CN1CCCC1)Nc1ccc2c(c1)CCC2 returned AMA1-RON2 inh -25.1%, SARS PLP yeast -0.3%, Shiga inhibitor 34.8*, Pf growth 48h 50.7%, Cycloheximide cs 23.5* and Pf growth 96h -4.9%.
Cc1ccc(NC(=O)C/C(N)=N/OC(=O)Nc2cccc(C)c2)cc1 was read as AMA1-RON2 inh 22.9%, SARS PLP yeast -5.3%, Pf growth 48h 35.5% and Pf growth 96h 37.6%.
Screening CC(C)CCNC(=O)c1cc2c(=O)n3ccccc3nc2s1 returned AMA1-RON2 inh 3.4%, SARS PLP yeast 0.5%, Shiga inhibitor 41.3*, Pf growth 48h 43.4%, Cycloheximide cs 20.1* and Pf growth 96h 1.0%.
`COc1ccc(NC(=O)NCc2ccccc2F)cc1OC` gave AMA1-RON2 inh 7.8%, SARS PLP yeast -0.9%, Shiga inhibitor -22.3, Pf growth 48h 6.3%, Cycloheximide cs -1.4 and Pf growth 96h 10.4µM*.
For CCc1ccc(NC(=O)c2cc(-c3cccs3)on2)cc1 the results were AMA1-RON2 inh -1.6%, SARS PLP yeast 1.5%, Shiga inhibitor 100.0*, Pf growth 48h 309.9%, Cycloheximide cs 38.4* and Pf growth 96h -15.0%.

Compound activity from PubChem BioAssay.
